# Tb PYK inh = inhibitors of Trypanosoma brucei pyruvate kinase; Potency, µM (doses to about 76.8 µM), without a hit: at the highest dose activity, negative = inhibition, usual class: inhibitors; Q57TT1; 410,000 compounds, 0.12% hits; TbPYK enzyme, Kinase-Glo Plus ATP luminescence, 45 min; note: nearly all actives have a fitted effect of over 50% in size
#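 In this concentration-response screen, enzyme-free wells defined baseline while DMSO plates tracked drift. Each reaction combined TbPYK, substrate, compound and 130 uM ADP for 45 min at room temperature. Kinase-Glo Plus luminescence gave the signal.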
# RE007 growth inh = less growth of the S. pombe RE007 Vpr strain. S. pombe RE007 Vpr strain, BacTiter-Glo ATP luminescence, 24 h. Potency, µM (series often up to 92.2 µM), without a hit: at the highest dose activity change, negative = less growth, most hits filed as inhibitors. 360,000 compounds, 0.21% hits. AID 651644; active = well fitted falling curve with a large enough effect; inconclusive = small, poorly fitted or top-dose-only effect; inactive = no such curve, though single readings can be large or run the other way; note: nearly all actives have a fitted effect of over 50% in size
#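 Fission yeast strain RE007, carrying one chromosomally integrated HIV-1 vpr copy, was seeded at OD 0.01 in PMG+AL medium with 23 nL pinned compound. After 24 h at 30 °C and 99% humidity, viability was read by BacTiter-Glo luminescence.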
# Sm TGR block = inhibitors of Schistosoma mansoni thioredoxin glutathione reductase; Q962Y6; purified TGR, DTNB reduction, TNB absorbance 405 nm; Potency, µM (doses to about 114 µM), for the others: at the top dose activity change, negative = inhibition, most hits filed as inhibitors; 360,000 compounds, 3% hits; note: nearly all actives have a fitted effect of over 60% in size
#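 TGR 20 nM + NADPH 100 uM (dispensed conc.), cpd preinc 15 min RT; start with NADPH (500 uM addition) then DTNB (15 mM addition). Kinetic TNB absorbance, 405 nm filter. Four-parameter Hill fit across titration.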
# LmPK inh = blocks Leishmania mexicana pyruvate kinase activity; purified LmPK, Kinase-Glo ATP luminescence, 1 h; Q27686; Potency, µM (titrated, usually from 57.5 µM), inactives show top-dose activity change, negative = inhibition, actives largely listed as inhibitors; 290,000 compounds, 0.37% hits
# Target sequence (Q27686 whole entry, looked up): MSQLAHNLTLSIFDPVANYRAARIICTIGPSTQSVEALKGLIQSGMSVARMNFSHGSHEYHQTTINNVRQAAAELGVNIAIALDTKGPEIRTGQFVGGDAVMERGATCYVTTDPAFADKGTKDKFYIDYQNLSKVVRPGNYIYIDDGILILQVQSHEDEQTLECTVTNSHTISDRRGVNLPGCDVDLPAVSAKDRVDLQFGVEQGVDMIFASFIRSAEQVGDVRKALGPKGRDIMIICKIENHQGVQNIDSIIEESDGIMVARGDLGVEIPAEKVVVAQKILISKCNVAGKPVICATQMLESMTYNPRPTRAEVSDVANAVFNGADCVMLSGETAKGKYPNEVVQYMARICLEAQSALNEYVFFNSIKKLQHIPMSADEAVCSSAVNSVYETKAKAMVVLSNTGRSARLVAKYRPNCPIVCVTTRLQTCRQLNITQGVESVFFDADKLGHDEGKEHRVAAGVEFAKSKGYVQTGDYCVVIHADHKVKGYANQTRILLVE
#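 Screened at intermediate enzyme activity to detect both inhibitors and activators: LmPK at 0.1 nM, with a 0.5 nM enzyme column as activation reference. PEP 0.5 mM, ADP 0.1 mM; ATP detected by luminescence after 1 h.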
# * marks the source's active call; other numbers are inactive results; ? = inconclusive; / = not tested or not shown; ! = not confirmed by another sample; [ ] = remark or other dose. Compounds with a hit are over-represented: about 3% of the library has one in this group of screens. Unless noted, calls come from the whole dose curve; as a rule, active = well fitted curve in the direction sought with a large enough effect; inconclusive = small, poorly fitted or top-dose-only effect, or another doubt; inactive = no such curve, though single readings can be large; an effect the other way counts as inactive or inconclusive. % is set by controls: 0 for no effect and ±100 for the full control effect; potency is the fitted concentration of half-maximal effect.
SMILES,Tb PYK inh,RE007 growth inh,Sm TGR block,LmPK inh
CCOC(=O)[C@]12CCCC=C1N(Cc1ccc(Cl)cc1Cl)C(=O)[C@H](CC(=O)N1CCOCC1)C2,6%,-11%,/,/
Cc1cccc(C(=O)Nc2nnc(S(=O)(=O)N(C)Cc3ccco3)s2)c1,-13%,-12%,7.9µM*!,1%
O=C(CNC(=O)c1ccccc1Cl)OCc1cc(=O)n2nc(C3CC3)sc2n1,-2%,/,-3%,/
CC(=O)N(Cc1ccc(F)cc1)C1=C(NCc2ccccc2)C(=O)c2ccccc2C1=O,-2%,7.1µM*,-12%,-2%
O=C(CCl)Nc1ccccc1C(=O)c1ccccc1,-7%,-8%,35µM*,-4%
CN(C)c1ccc(C(=O)c2ccccc2)cc1,0%,?,-2%,-11%
O=C(c1ccc(Br)o1)N1CCCc2ccccc21,-5%,?,6%,-11%
COc1ccc(C(=O)c2ccsc2N)cc1,-7%,-12%,13µM*,-1%
COc1cccc(-c2cc(C(F)(F)F)n3nc(N)nc3n2)c1,-7%,5%,3%,-5%
O=c1c2cc(C(F)(F)F)ccc2sn1-c1ccccc1,7.1µM*,8.9µM*,/,/
Cc1c(Cl)sn(-c2ccc(Cl)cc2)c1=O,4.5µM*,1µM*,3.5µM*,1%
CN(Cc1ccco1)C(=O)CC[C@H]1O[C@@H](n2ccc(=O)[nH]c2=O)[C@H](O)[C@@H]1O,5%,0%,/,/
CCCCC1CCC(C(=O)Nc2ccc(N3CCOCC3)cc2N2CCOCC2)CC1 (stereo not given),1%,2%,1%,/
N#C/C(=C\c1cccnc1)C(=O)Nc1cccc2ccccc12,-22%,32µM*,-20%,5%
CC1(C(=O)NC2CCCCC2)Cc2ccccc2C(=O)N1Cc1ccc(Cl)cc1 (stereo not given),-1%,/,-2%,/
O=c1[nH]c2cc3c(cc2cc1CN(Cc1nnnn1CC1CCCO1)C1CCCCC1)OCO3 (stereo not given),-12%,8%,?,2%
O=C1c2ccccc2CC1Sc1nnc(-c2ccccn2)o1 (stereo not given),-22%,10%,45µM*,-8%
CCOC(=O)c1cc(-c2ccco2)nn1-c1ccc(C)cc1,-2%,9%,14µM*,3%
O=C(CSc1nnc(-c2ccccc2)n1Cc1ccco1)Nc1ccc2c(c1)OCCO2,1%,15%,35µM*,5%
O=C(CS(=O)c1ccccc1[N+](=O)[O-])Oc1ccc(Br)cc1 (stereo not given),-5%,?,25µM*,-4%
CCCOc1cccc(C2C(C(=O)c3ccc(C)o3)=C(O)C(=O)N2c2nc(C)c(C(C)=O)s2)c1 (stereo not given),-9%,9%,35µM*,5%
Cc1ccc(NC(=O)C(Cc2c[nH]c3ccccc23)NC(=O)OCC(C)C)cc1 (stereo not given),-2%,/,17%,/
CCc1cccc2c(C(=O)CCl)c[nH]c12,-5%,22%,7.9µM*,-1%
Cc1c(Cl)c(-c2n[nH]c(=S)n2-c2ccccc2)nn1C,2.8µM*,-1%,1%,-12%
COC(=O)CNC(c1ccccc1)c1cc(Br)ccc1NC(=O)CCN1CCOCC1 (stereo not given),-27%,5%,8.9µM*,0%
SMILES,Tb PYK inh,RE007 growth inh,Sm TGR block,LmPK inh
O=C1C2CC=C(Cl)CC2C(=O)N1CCCCCCN1C(=O)C2CC=C(Cl)CC2C1=O (stereo not given),0%,7%,22µM*,3%
CCCCn1nnnc1C1(C)CCC(=O)N1CCOC (stereo not given),-1%,6%,/,/
COc1ccc(C2(CNC(=O)/C=C/c3ccco3)CCCC2)cc1OC,?,0%,3.5µM*,3%
COc1cc2c(cc1OC)C(C1C(=O)CC(C)(C)CC1=O)N(C(=O)CCl)CC2 (stereo not given),-1%,-2%,?,-2%
CCc1nnc2n1N=C(c1ccccc1)CS2,1%,-1%,45µM*,4%
CCOc1ccc(CNCc2c(C(=O)O)n(Cc3ccccc3F)c3cc(OC)ccc23)cc1,0%,/,-10%,/
O=C(CC1C(=O)OCCN1Cc1ccccc1)Nc1ccc(F)cc1 (stereo not given),11%,/,?,/
OC1(c2ccc(Cl)c(C(F)(F)F)c2)CCN(CCCC(c2ccc(F)cc2)c2ccc(F)cc2)CC1,-10%,/,/,/
Cc1ccc(N2CCN(Cc3nnc(-c4ccccc4F)o3)CC2)c(C)c1,-27%,/,?,/
CCN(CC)Cc1ccc(NC(=O)c2sc3cc(Cl)ccc3c2Cl)cc1,-1%,28µM*,9%,-4%
Cc1ccc(S(=O)(=O)N(CC(=O)NCCSCc2ccco2)c2ccc(F)cc2)cc1,/,/,13µM*,4%
C=CCOc1ccc(C2=NOC(C(=O)Nc3ccc4c(c3)OCCO4)C2)cc1OC (stereo not given),5%,-24%,?,5%
COc1ccc(C(C)=O)cc1COC(=O)CNC(=O)c1cc(C)cc(C)c1,5%,-2%,32µM*,5%
CCOc1ccc(Nc2nc(-c3cccc(Cl)c3)c3c(n2)-c2ccccc2OC3)cc1,0%,/,-10%,/
Cc1ccc2cc(CN(CCN3CCOCC3)Cc3nnnn3Cc3ccco3)c(=O)[nH]c2c1C,4%,19%,35µM*,3%
CCCc1ccc(OC(C)c2nc(-c3ccc(-n4cccc4)cc3)no2)cc1 (stereo not given),0%,/,9%,/
CNC(=O)Oc1ccc(-c2cn3cc(Cl)ccc3n2)cc1,-11%,-25%,35µM*,-10%
COc1ccc(N2C(=O)C(Cl)=C(Nc3ccc(OC)cc3OC)C2=O)cc1,3%,12%,28µM*,2%
Cc1oc(-c2ccccc2)cc1C(N)=O,4%,-9%,1%,-4%
COc1ccc(/C=C2\SC(N)=NC2=O)cc1,9%,-5%,-3%,-5%
CCOC(=O)/C(C#N)=C/C1=C(N2CCOCC2)C(C)(C)OCC1,-4%,-14%,28µM*,-3%
CCOc1ccc(N(CC(=O)NCc2ccco2)S(=O)(=O)c2ccc(OC)c(OC)c2)cc1,-2%,1%,32µM*,7%
CCCc1nc2sc3ccccc3c(=O)c2c(=O)n1Cc1ccco1,-3%,-5%,35µM*,3%
CCCCSCCCNC(=O)c1cn(C)c2ccc(S(=O)(=O)N3CCCCCC3)cc2c1=O,1%,/,-1%,/
CCOc1ccc(/C=C2\CCC(C3CCCC3)C2=O)cc1 (stereo not given),-9%,-2%,8%,-10%
O=C(NC(=S)Nc1cccc2ncccc12)c1ccco1,-2%,-4%,14µM*,3%
O=c1ccc2cc3c([nH]c4ccc(Br)cc43)oc-2c1O,/,/,56µM*,-8%
NC(=O)CCCn1c(C(=O)c2cc(Cl)c(N)c(Cl)c2)c2ccc(C(F)(F)F)cc2[n+]1[O-],-5%,-1%,?,/

# Assay outcomes (PubChem BioAssay)
